Data from ChEMBL document CHEMBL3988442, “University of Dundee, Small-Polar-MMV Screening Library” (2021).
Among all 48,000 compounds or so, about 13,000 (27%) showed an effect of 50% or more. The list shows a part of the results.

Each compound was assayed on Wolbachia pipientis (assay: Anti-Wolbachia Cell-Based Screen). Conditions: 5 µM.
Type: functional
Parameters: scale not given: in the data most compounds retested in dose-response had high values

SMILES | Percent Effect [%]
CCC1CN(C(=O)COc2ccc(C(=O)NC3CC3)cc2)CCO1 (configuration not stated) | -23.61
COCCCN1CC2(CCCCN2C(C)=O)CC1=O (configuration not stated) | 3.783
CCSC1=Nc2c(cnn2-c2ccc(Cl)cc2)C2=NCCCN12 | 119
CCC(CO)N(Cc1ccco1)C(=O)c1cccnc1NC (configuration not stated) | -5.429
Cc1cnc(C(=O)N2CCCN(Cc3cnn(C(C)C)c3)CC2)cn1 | 1.046
COc1c(C2CCCN2C(=O)c2ccc(O)nc2)c(C)nn1C (configuration not stated) | 97.38
O=C(NCCCn1cccn1)C1COCC(=O)N1Cc1ccccc1 (configuration not stated) | -30.45
CC(C)c1noc(CN2CCC3(CCCO3)CCC2=O)n1 (configuration not stated) | -7.858
CCN(CC)S(=O)(=O)N1CCCC1C(=O)N1CCSCC1 (configuration not stated) | 22.8
COCCCN1CCCN(C(C)C(=O)Nc2cccc(I)c2)CC1 (configuration not stated) | 23.62
O=C(CSc1ccc2c(c1)OCCO2)NS(=O)(=O)c1cccnc1 | 7.646
CCc1nnc2n1CCN(Cc1csc(-c3ccccc3F)n1)C2 | -7.505
CC(C)(NS(C)(=O)=O)c1nc(-c2ccc(F)c(F)c2)no1 | 108
CC[C@H](CO)NC(=O)c1coc(COc2cccc(F)c2F)n1 | -21.32
CC(=O)N1CCC2(CC1)CNc1c(F)cccc12.Cl | 98.89
CS(=O)(=O)N1CCOCC2(CN(Cc3ccsc3)CCO2)C1.O=C(O)C(F)(F)F (configuration not stated) | -5.064
COC(=O)CNC(=O)C1(N(C)Cc2ccccc2)Cc2ccccc2C1 | -5.057
CC(=O)NC1CCCN(C(=O)NCc2cc[nH]n2)C1 (configuration not stated) | 125.6
COCc1nnc(C(=O)N2CCCC(O)C2)o1 (configuration not stated) | 102.5
Cc1cc(C)n(CCN(C)c2ccc(-c3nc(C4CC4)no3)cn2)n1 | -7.447
CC(C)c1noc(CCCC(=O)N2CCC(Cc3cccnc3)CC2)n1 | -13.45
O=C(CCC(=O)c1ccccc1)NC1(C(=O)NCC2CC2)CCCC1 | -11.29
COc1ccccc1OCCCN(C)c1cc(C)nc(N)n1 | -7.239
COCCOc1ncccc1C(=O)N(C)c1nccs1 | -66.02
Cc1cc(S(C)(=O)=O)c(C)c(S(=O)(=O)NCC2CCC2)c1 | -2.164
CC(C)(C)OC(=O)NC1CCCN(Cc2cccc(O)c2)C1 (configuration not stated) | -3.79

SMILES | Percent Effect [%]
FC(F)(F)c1cc(C2CCCN(c3cnccn3)C2)n2ccnc2n1 (configuration not stated) | 112.2
CC(C)Nc1nc(-c2ccccc2)nc2c1CCN(C(=O)CC#N)CC2 | 98.77
N#Cc1ccc(N2CC3(CCN(c4nccs4)C3)C2)nc1.O=CO.O=CO | -6.647
O=C(CCc1cc2n(n1)CCN(Cc1ncc[nH]1)C2)N1CCCC1 | 6.822
CC(C)(C)c1nc(CN(Cc2cccs2)C2CCS(=O)(=O)C2)no1 (configuration not stated) | 9.766
CCC(CN1CCCC1)n1cncc1-c1cnn(Cc2ccccc2)c1.Cl (configuration not stated) | 116
Cl.Cl.O=C(CN1CCN(CC(O)C2CC2)CC1)NCc1ccccc1Cl (configuration not stated) | 116.4
CNC(=O)COC(=O)c1ccoc1CN1c2ccccc2CC1C (configuration not stated) | -15.23
Cc1ccc(CN2CC(C(=O)Nc3ccccc3)C3(CCOCC3)C2)o1.O=C(O)C(F)(F)F (configuration not stated) | 17.76
NCCN1CCC(c2nnc(Cn3ccnc3)n2C2CC2)CC1 | 3.949
CC1CCN(C)c2ccccc2N1C(=O)c1ccc(=O)n(C)n1 (configuration not stated) | -12.65
Cc1ccc(N2CCCC3(CCN(C(=O)C4CC4)C3)C2)nn1 (configuration not stated) | 2.415
Cc1cccc(-c2nnc(C(C)NCCn3cc(C)cn3)o2)c1 (configuration not stated) | -10.86
Cc1noc(C)c1CC(=O)OCC(=O)N1CCc2sccc2C1 | 3.916
CN1CCN(CC2CC2)C(=O)C12CCN(C(=O)c1cnccn1)CC2 | -10.28
CC(C)n1cc(C(=O)NCCCc2csc(N)n2)cn1 | -8.171
CC(C)(C)c1ncc(C(=O)NCCNC(=O)c2ccco2)s1 | 107.2
COc1ccccc1C(=O)N1CC(=O)N(CC(C)C)CC(O)C1 (configuration not stated) | 116.8
CC(NC(=O)NCCCN1CCCCCC1)c1nncn1C (configuration not stated) | -1.343
Cc1ccc(NC2CCN(C(=O)c3cccc4ncccc34)CC2)nn1 | 0.6647
Cc1cc(C)c2cc(CNCCCN3CCOCC3)c(=O)[nH]c2c1 | 97.61
COC[C@H]1CCC[C@H]1Nc1ncnc2c1CCNCC2 | 95.23
NC(=O)CCn1nnc(-c2cc3ccccc3o2)n1 | 8.655
CCC[C@H]1CN(S(=O)(=O)c2ccccc2)C[C@@H]1N | -22.4
Cc1nc(C)n(CC2CN(CCCOc3ccccc3)CCO2)n1 (configuration not stated) | 117
Cc1noc(C)c1C(=O)N1CCCN(C)c2ccc(Cl)cc21 | 90.03

SMILES | Percent Effect [%]
Cc1noc([C@@H]2C[C@H]3OCC[C@H]3N(Cc3ccoc3)C2)n1 | 14.51
CN(C)S(=O)(=O)N1C[C@@H]2CC[C@H](C1)N(Cc1ccc3[nH]ccc3c1)C2 | 10.36
COCCN(Cc1sccc1C)C(=O)C1CCN(C(C)C)CC1 | 1.745
Nc1nccc(N2CCCC(CO)(CCOc3ccccc3)C2)n1 (configuration not stated) | -20.36
COc1cccn(CC(=O)N(C)CCSC)c1=O | -16.92
Cc1ccc(-c2nc(C3CCN(C(=O)c4ccn(C)n4)CC3)no2)cn1 | 126.5
CSc1ncccc1C(=O)NCCC(O)c1ccco1 (configuration not stated) | -7.347
CN(C)C(CNCc1nc(-c2ccsc2)no1)c1ccsc1 (configuration not stated) | 7.6
Cc1noc(NC(=O)c2ccc(Br)s2)n1 | 1.553
O=C(O)CC(O)(CC(=O)O)C(=O)O.c1cnc2[nH]nc(C3CCN(Cc4ccsc4)CC3)c2c1 | 113.3
CCSCCNC(=O)C(c1cccc(F)c1)N(C)C (configuration not stated) | -18.47
OC(CN1CCC(c2ccn[nH]2)CC1)c1cccc(F)c1 (configuration not stated) | -8.538
Cn1ccnc1CN1CCCN(C(=O)c2cccc(CC#N)c2)CC1 | 107.2
CCn1cc(NC(=O)C2CCN(CCOC(C)C)CC2)cn1 | -5.388
CNC(=O)c1cc2c(nc1NC(C)C)CCN(C(=O)NC(C)C)CC2 | -1.585
O=C1CC2(CCN(c3nncs3)C2)CN1c1cccc(F)c1 (configuration not stated) | 96.11
CC(C)Nc1nc2c(c(NC3CC3)n1)CCN(C(=O)C1CCOC1)CC2 (configuration not stated) | 25.31
O=C(Cc1cc2c(cc1Br)OCCO2)NC1CCS(=O)(=O)C1 (configuration not stated) | -27.59
CCOC(=O)N1CCN(CC(=O)Nc2nnc(CC)s2)CC1 | -11.16
Cc1nc2c(c(NCc3cc4ccccc4s3)n1)CCNCC2 | -2.145
CCc1c(C)nc2cc(C3CCN(Cc4ccc(F)cc4)C3)nn2c1O (configuration not stated) | 99.62
COc1ccc(Br)cc1CN(C)c1nc2c(cnn2C)c(=O)[nH]1 | -19.59
CCOCc1cnc2n1CCN(C(=O)Cc1ccccn1)C2C.O=C(O)C(F)(F)F (configuration not stated) | -0.9872
C=C1C(C)(C)[C@H]2CC[C@]1(C(=O)N1CCC(n3cc(CO)nn3)CC1)C2 | 93.63
Cc1cccc(OCCC(=O)N2CCCN(CC(N)=O)CC2)c1C | -3.511
c1nc(N2CCCC(Cn3cncn3)C2)c2ccsc2n1 (configuration not stated) | 13.9

SMILES | Percent Effect [%]
Cc1cnc(CN(C)C2CCN(Cc3ccccc3C#N)C2)o1 (configuration not stated) | 18.72
Cn1nc(C2CN(C(=O)c3ccncc3)C2)c2nccnc21 | 104.9
CC(C(=O)NCc1cccs1)N1CCN(Cc2nccn2C)CC1 (configuration not stated) | 4.204
O=C(c1ccccc1-c1ccccc1)N1CCOC2(CNCCOC2)C1 (configuration not stated) | -21.41
COc1ccc(-c2ncc(-c3nccn3CCN(C)C)cn2)cc1 | -4.545
CCOCC1CN(Cc2cccc(C#N)c2)Cc2nccn2C1.O=C(O)C(F)(F)F (configuration not stated) | 5.676
Cc1ccc(C(=O)NCCCN(C)S(C)(=O)=O)cc1-n1cccc1 | 108.6
O=C(NCCO)Nc1ccc(Br)c(F)c1 | -6.574
CCc1nsc(N2CCC3(CC2)OCCO3)n1 | -6.104
CCN1CCO[C@@H]2CN(C(=O)c3cocn3)C[C@@H]2C1.O=C(O)C(F)(F)F | -9.016
CCNC(=O)[C@@H]1CCCN1[C@@H](C(=O)NC)C1CC1.Cl | 7.785
O=C1Nc2ccccc2NC12CCN(Cc1nnc(C3CC3)o1)CC2 | 10.49
CC(C)Oc1ccc(CNC(=O)C2CCC(=O)N2)cn1 (configuration not stated) | 3.42
COc1ccc(Cn2c(=O)n(C)c(=O)c3sccc32)cc1 | 5.606
COCCCC1(C(=O)O)CCCN(Cc2cc3c(cc2C)OCCO3)C1 (configuration not stated) | -2.058
CNC(=O)NC(=O)CN1CCCN(CC(F)(F)F)CC1 | 5.4
CC(=O)c1ccc(S(=O)(=O)Nc2cnn(C3CCOCC3)c2)cc1 | 124.1
NC(=O)[C@@H]1CN2CCN(C(=O)C3CC3)C[C@@H]2[C@H]1c1ccccc1 | 100.9
O=C(NCc1ccccc1CN1CCC(O)CC1)Nc1cccnc1 | -0.5671
CC(C)(C)C(NC(=O)CCCS(C)(=O)=O)c1ccc(F)cc1F (configuration not stated) | 6.458
Cc1noc(C(C)C)c1C(=O)NCC1CCCN1Cc1ccccc1 (configuration not stated) | -8.242
COCCN1CCCC(O)(CN2CCN(c3cc(C)ccn3)CC2)C1=O (configuration not stated) | -13.95
O=S(=O)(c1ccccc1)N1CCCC1c1cc[nH]n1 (configuration not stated) | 100.7
COc1ccc(C(=O)NCc2cc(N3CCOCC3)ncn2)o1 | -2.324
